Laboratory results reported in the supplement of paper PMC7411054.
Structures can show the parent of a compound that is named as a salt.

Key:
Experiment in all cases: phenotypically active (imaging signature differs from DMSO and reproducible) at any of 0.3-9 uM (binary (1 = active, 0 = inactive)); higher = active
Details in all cases: treatment time: 24 h
[1] = test system: A549-ACTB-RAB5A
Procedure, shortened: (§1)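 Each of fifteen gene-edited A549, HepG2 and WPMY1 reporter lines, marked with BFP for segmentation and GFP and RFP/FusionRed, was treated in four wells at 0.3, 1, 3 or 9 µM for 24 h prior to live imaging. Normalisation of per-well live-cell features used solvent control wells. Deviation needed ≥3 of 4 wells beyond the 95th percentile of control Euclidean distances, and reproducibility needed a median replicate Pearson correlation above the 95th percentile of non-replicates. Both were required for phenotypic activity.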

[2] = test system: A549-CANX-COX4
Procedure, shortened: as §1

[3] = test system: A549-GM130-SQSTM1
Procedure, shortened: as §1

[4] = test system: A549-TP53BP1-CLTA
Procedure, shortened: as §1

[5] = test system: A549-TUBA1B-RELA
Procedure, shortened: as §1

[6] = test system: HepG2-ACTB-RAB5A
Procedure, shortened: as §1

[7] = test system: HepG2-CANX-COX4
Procedure, shortened: as §1

[8] = test system: HepG2-GM130-SQSTM1
Procedure, shortened: as §1

[9] = test system: HepG2-TP53BP1-CLTA
Procedure, shortened: as §1

[10] = test system: HepG2-TUBA1B-RELA
Procedure, shortened: as §1

[11] = test system: WPMY1-ACTB-RAB5A
Procedure, shortened: as §1

[12] = test system: WPMY1-CANX-COX4
Procedure, shortened: as §1

[13] = test system: WPMY1-GM130-SQSTM1
Procedure, shortened: as §1

[14] = test system: WPMY1-TP53BP1-CLTA
Procedure, shortened: as §1

[15] = test system: WPMY1-TUBA1B-RELA
Procedure, shortened: as §1

Measured: phenotypically active

CC[N+](CC)(CC)CCC(O)(c1ccccc1)C1CCCCC1 (stereo not given) [tridihexethyl]
inactive: [1] 0 | [2] 0 | [3] 0 | [4] 0 | [5] 0 | [6] 0 | [7] 0 | [8] 0 | [9] 0 | [10] 0 | [11] 0 | [12] 0 | [13] 0 | [14] 0 | [15] 0

CN(C)/N=N/c1[nH]cnc1C(N)=O [dacarbazine]
inactive: [1] 0 | [2] 0 | [3] 0 | [4] 0 | [5] 0 | [6] 0 | [7] 0 | [8] 0 | [9] 0 | [10] 0 | [11] 0 | [12] 0 | [13] 0 | [14] 0 | [15] 0

Cc1c(F)cc(C(=O)NC2CC2)cc1-c1ccc(C(=O)NCC(C)(C)C)cn1 [losmapimod]
inactive: [1] 0 | [2] 0 | [3] 0 | [4] 0 | [5] 0 | [6] 0 | [7] 0 | [8] 0 | [9] 0 | [10] 0 | [11] 0 | [12] 0 | [13] 0 | [14] 0 | [15] 0

C[C@@H]1C(=O)O[C@H]2C[C@@]34[C@H]5C[C@@H](C(C)(C)C)[C@]36[C@@H](OC(=O)[C@@H]6O)O[C@@]4(C(=O)O5)[C@]21O [Ginkgolide A]
inactive: [1] 0 | [2] 0 | [3] 0 | [4] 0 | [5] 0 | [6] 0 | [7] 0 | [8] 0 | [9] 0 | [10] 0 | [11] 0 | [12] 0 | [13] 0 | [14] 0 | [15] 0

CC(C)NCC(O)c1ccc(O)c(O)c1 (stereo not given) [Isoproterenol hydrochloride]
inactive: [1] 0 | [2] 0 | [3] 0 | [4] 0 | [5] 0 | [6] 0 | [7] 0 | [8] 0 | [9] 0 | [10] 0 | [11] 0 | [12] 0 | [13] 0 | [14] 0 | [15] 0

C[N+](C)(C)CCOC(N)=O [Carbamoylcholine chloride]
inactive: [1] 0 | [2] 0 | [3] 0 | [4] 0 | [5] 0 | [6] 0 | [7] 0 | [8] 0 | [9] 0 | [10] 0 | [11] 0 | [12] 0 | [13] 0 | [14] 0 | [15] 0

CCN(Cc1ccncc1)C(=O)C(CO)c1ccccc1 (stereo not given) [tropicamide]
inactive: [1] 0 | [2] 0 | [3] 0 | [4] 0 | [5] 0 | [6] 0 | [7] 0 | [8] 0 | [9] 0 | [10] 0 | [11] 0 | [12] 0 | [13] 0 | [14] 0 | [15] 0

CCOC(=O)Nc1ccc2c(c1)N(C(=O)CCN1CCOCC1)c1ccccc1S2 [moracizine]
inactive: [1] 0 | [2] 0 | [3] 0 | [4] 0 | [5] 0 | [6] 0 | [7] 0 | [8] 0 | [9] 0 | [10] 0 | [11] 0 | [12] 0 | [13] 0 | [14] 0 | [15] 0

N#Cc1ccccc1OCC(O)CNCCNC(=O)Nc1ccccc1 (stereo not given)
inactive: [1] 0 | [2] 0 | [3] 0 | [4] 0 | [5] 0 | [6] 0 | [7] 0 | [8] 0 | [9] 0 | [10] 0 | [11] 0 | [12] 0 | [13] 0 | [14] 0 | [15] 0

Cc1ccc(Nc2nnc(-c3ccc([N+](=O)[O-])cc3)o2)cc1Cl
inactive: [1] 0 | [2] 0 | [3] 0 | [4] 0 | [5] 0 | [6] 0 | [7] 0 | [8] 0 | [9] 0 | [10] 0 | [11] 0 | [12] 0 | [13] 0 | [14] 0 | [15] 0

CCCc1nc(C(C)(C)O)c(C(=O)OCc2oc(=O)oc2C)n1Cc1ccc(-c2ccccc2-c2nnn[nH]2)cc1 [olmesartan-medoxomil]
inactive: [1] 0 | [2] 0 | [3] 0 | [4] 0 | [5] 0 | [6] 0 | [7] 0 | [8] 0 | [9] 0 | [10] 0 | [11] 0 | [12] 0 | [13] 0 | [14] 0 | [15] 0

c1ccc(CC2=NCCN2)cc1 [tolazoline]
inactive: [1] 0 | [2] 0 | [3] 0 | [4] 0 | [5] 0 | [6] 0 | [7] 0 | [8] 0 | [9] 0 | [10] 0 | [11] 0 | [12] 0 | [13] 0 | [14] 0 | [15] 0
